PubChem BioAssay AID1159580 (chemical genetic matrix, 2015)
Several values for one entry are separate records, joined by “and”; a condition that tells them apart may be missing. Identical values can stand only once. Out of some 5,500 compounds screened, about 2,000 (36%) were called active. Inconclusive results (about 18%) are left out. No stated cut-off is given here; in the data, active means normalized growth mostly below about 0.91 (no sharp cut-off); inconclusive means no clear call, values can overlap the other calls; inactive means mostly above about 0.92. The list shows a part of the results.

Experiment: chemical genetic growth profiling, strain panel (AID 1159580);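 further: tested at 20 µM; growth read once vehicle control cultures reached saturation at 30 °C; 1 = growth at the plate median or of vehicle wells; lower values mean less growth of the strain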
Settings: S. cerevisiae deletion strains, growth OD

Measured: normalized growth

NCc1ccc(S(N)(=O)=O)cc1
inactive: locus YAL021C, strain ccr4, hits give low values 1.01 | locus YAL026C, strain drs2, hits give low values 0.992 | locus YAL030W, strain snc1, hits give low values 1.01 | locus YBL061C, strain skt5, hits give low values 1.01 | locus YBR009C, strain hhf1, hits give low values 0.972 | locus YBR021W, strain FUR4, hits give low values 1.01 | locus YBR023C, strain chs3, hits give low values 1.02 | locus YBR171W, strain sec66, hits give low values 1 | locus YBR229C, strain ROT2, hits give low values 0.986 | locus YBR231C, strain swc5, hits give low values 1.02 | locus YBR279W, strain paf1, hits give low values 1 | locus YCL011C, strain gbp2, hits give low values 1.01 | locus YCL016C, strain dcc1, hits give low values 1.03 | locus YCL029C, strain bik1, hits give low values 0.993 | locus YCL061C, strain MRC1, hits give low values 1.02 | locus YCL069W, strain vba3, hits give low values 0.994 | locus YCR088W, strain abp1, hits give low values 1.01 | locus YDL005C, strain med2, hits give low values 1.02 | locus YDL035C, strain GPR1, hits give low values 1.01 | locus YDL040C, strain nat1, hits give low values 1 | locus YDL074C, strain BRE1, hits give low values 1.01 | locus YDL101C, strain DUN1, hits give low values 0.987 | locus YDL134C, strain PPH21, hits give low values 0.994 | locus YDL185W, strain tfp1, hits give low values 0.977 | locus YDL192W, strain arf1, hits give low values 0.979 | locus YDR001C, strain nth1, hits give low values 0.998 | locus YDR069C, strain doa4, hits give low values 1.01 | locus YDR101C, strain arx1, hits give low values 1.02 | locus YDR137W, strain rgp1, hits give low values 1.03 | locus YDR150W, strain NUM1, hits give low values 1.01 | locus YDR159W, strain sac3, hits give low values 0.983 | locus YDR162C, strain NBP2, hits give low values 1.01 | locus YDR195W, strain ref2 0.989 | locus YDR297W, strain sur2, hits give low values 1.01 | locus YDR318W, strain mcm21, hits give low values 0.99 | locus YDR334W, strain swr1, hits give low values 1 | locus YDR335W, strain msn5, hits give low values 1.01 | locus YDR388W, hits give low values 0.993 | locus YDR392W, strain spt3, hits give low values 0.969 | locus YDR502C, strain sam2, hits give low values 0.99 | locus YEL003W, strain gim4, hits give low values 0.982 | locus YEL037C, strain rad23, hits give low values 0.992 | locus YEL061C, strain CIN8 (second series), hits give low values 1 | locus YEL061C, strain CIN8, hits give low values 1.01 | locus YER015W, strain faa2, hits give low values 0.99 | locus YER016W, strain bim1, hits give low values 1.02 | locus YER110C, hits give low values 0.983 | locus YER111C, strain swi4, hits give low values 0.998 | locus YER155C, strain BEM2 (second series), hits give low values 1.01 | locus YER155C, strain BEM2, hits give low values 0.984 | locus YER167W, strain BCK2, hits give low values 1.02 | locus YFR010W, strain ubp6, hits give low values 0.995 | locus YGL078C, strain dbp3, hits give low values 0.98 | locus YGL086W, strain mad1, hits give low values 0.995 | locus YGL167C, strain pmr1, hits give low values 0.997 | locus YGL173C, strain kem1, hits give low values 1.02 | locus YGL227W, strain vid30, hits give low values 1.01 | locus YGL240W, strain doc1, hits give low values 1.04 | locus YGL248W, strain PDE1, hits give low values 0.984 | locus YGL253W, strain hxk2, hits give low values 1.01 | locus YGR135W, strain pre9, hits give low values 0.961 | locus YGR252W, strain gcn5, hits give low values 0.928 | locus YHR013C, strain ard1, hits give low values 1.04 | locus YHR027C, strain rpn1, hits give low values 1.02 | locus YHR030C, strain SLT2, hits give low values 1.01 | locus YHR079C, strain IRE1 (second series), hits give low values 0.991 | locus YHR079C, strain IRE1, hits give low values 1.04 | locus YHR094C, strain hxt1, hits give low values 0.996 | locus YHR129C, strain ARP1, hits give low values 0.986 | locus YHR142W, strain chs7, hits give low values 1.01 | locus YHR200W, strain rpn10, hits give low values 0.984 | locus YIL066C, strain RNR3, hits give low values 0.989 | locus YIL073C, strain SPO22, hits give low values 1.01 | locus YIL125W, strain kgd1, hits give low values 0.983 | locus YIR030C, strain dcg1, hits give low values 0.991 | locus YJL092W, strain hpr5, hits give low values 1.01 | locus YJL095W, strain BCK1 (second series), hits give low values 1.01 | locus YJL095W, strain BCK1, hits give low values 0.988 and 1.01 | locus YJL115W, strain asf1, hits give low values 1 | locus YJL129C, strain trk1, hits give low values 1.05 | locus YJL134W, strain LCB3, hits give low values 1 | locus YJL154C, strain vps35, hits give low values 1 | locus YJL164C, strain tpk1, hits give low values 0.98 | locus YJL166W, strain qcr8, hits give low values 1.04 | locus YJL168C, strain set2, hits give low values 0.991 | locus YJL187C, strain SWE1 (second series), hits give low values 0.981 | locus YJL187C, strain SWE1, hits give low values 1.01 | locus YJR043C, strain POL32, hits give low values 1.01 | locus YJR066W, strain TOR1, hits give low values 0.957 | locus YJR075W, strain HOC1, hits give low values 0.995
